# According to PubChem BioAssay (EPA / NIEHS):
# Values joined by “and” are separate entries in the source; they are usually repeats but may differ in a detail not shown here. Equal values may be shown once. Results filed as inconclusive are left out. Active and inactive are the calls of the source. The calls were made as follows, unless noted: active = hit-call score of the fitted dose curve at least 0.9, where 1 is the maximum; inactive = score below 0.9.
# How the values were obtained:
# [1] = target: Nucleoli Translocation, AR (gene 367) (UniProt P10275); test: UPITT_HCI_U2OS_AR_TIF2_Nucleoli_Antagonist: University of Pittsburgh U2OS Androgen Receptor-Transcriptional Intermediary Factor 2 (AR-TIF2) Antagonism High Content Imaging Assay for Nucleoli Translocation (AID 2283997; active = hit-call score of the fitted dose curve at least 0.9, where 1 is the maximum)
# Sequence of Nucleoli Translocation, AR (gene 367) (P10275 whole entry, looked up): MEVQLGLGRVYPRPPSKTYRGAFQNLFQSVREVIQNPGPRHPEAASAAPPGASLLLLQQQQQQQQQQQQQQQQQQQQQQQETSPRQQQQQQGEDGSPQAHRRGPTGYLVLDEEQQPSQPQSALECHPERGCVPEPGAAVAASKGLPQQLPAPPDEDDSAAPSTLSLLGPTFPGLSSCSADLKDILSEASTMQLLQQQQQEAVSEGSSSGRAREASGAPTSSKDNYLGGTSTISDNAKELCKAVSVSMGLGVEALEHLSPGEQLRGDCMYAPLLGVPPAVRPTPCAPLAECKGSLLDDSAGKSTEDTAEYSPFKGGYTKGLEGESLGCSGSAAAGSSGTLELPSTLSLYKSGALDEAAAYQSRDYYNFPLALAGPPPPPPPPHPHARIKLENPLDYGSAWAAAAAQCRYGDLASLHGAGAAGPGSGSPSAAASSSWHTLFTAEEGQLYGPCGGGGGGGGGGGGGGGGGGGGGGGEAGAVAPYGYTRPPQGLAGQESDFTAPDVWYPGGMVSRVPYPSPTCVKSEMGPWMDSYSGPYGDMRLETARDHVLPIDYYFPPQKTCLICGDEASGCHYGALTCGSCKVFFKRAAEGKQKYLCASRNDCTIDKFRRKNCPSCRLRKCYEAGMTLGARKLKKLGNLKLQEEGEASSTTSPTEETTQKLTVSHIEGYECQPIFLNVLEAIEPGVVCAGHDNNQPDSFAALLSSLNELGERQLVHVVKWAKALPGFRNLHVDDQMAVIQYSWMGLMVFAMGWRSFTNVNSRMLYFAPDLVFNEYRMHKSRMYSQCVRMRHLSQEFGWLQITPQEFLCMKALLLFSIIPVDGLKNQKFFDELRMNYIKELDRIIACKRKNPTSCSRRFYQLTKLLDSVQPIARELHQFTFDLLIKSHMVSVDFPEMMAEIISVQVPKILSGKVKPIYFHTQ
# How it was run: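 Measured quantity was AR-RFP fluorescence localized to nucleoli in engineered U2OS cells also bearing TIF2-GFP, acquired on automated high-content imagers. Primary testing used 20 uM compound; actives were confirmed in triplicate wells.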
# [2] = target: Nucleoli Translocation, AR (gene 367) (UniProt P10275); test: UPITT_HCI_U2OS_AR_TIF2_Nucleoli_Agonist: University of Pittsburgh U2OS Androgen Receptor-Transcriptional Intermediary Factor 2 (AR-TIF2) Agonism High Content Imaging Assay for Nucleoli Translocation (AID 2283998; active = hit-call score of the fitted dose curve at least 0.9, where 1 is the maximum)
# How it was run: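 Red-tagged human androgen receptor co-expressed with GFP-tagged TIF2 serves as the binding reporter. Primary testing used 20 uM final (0.2% DMSO); follow-up dose response covered 0.195 to 50 uM final (0.5% DMSO).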
# [3] = target: Ratio of Nucleoli Translocation and Cytoplasm, AR (gene 367) (UniProt P10275); test: UPITT_HCI_U2OS_AR_TIF2_Nucleoli_Cytoplasm_Ratio_Agonist: University of Pittsburgh U2OS Androgen Receptor-Transcriptional Intermediary Factor 2 (AR-TIF2) Agonism High Content Imaging Assay for Ratio of Nucleoli Translocation and Cytoplasm (AID 2284000; active = hit-call score of the fitted dose curve at least 0.9, where 1 is the maximum;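 also: hits raise the red nucleolar to cytoplasm ratio above vehicle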)
# Sequence of Ratio of Nucleoli Translocation and Cytoplasm, AR (gene 367) (P10275 whole entry, looked up): as above
# How it was run: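 Read-out first: nucleolar-to-cytoplasm ratio of red (AR-RFP) signal, quantified by high-content imaging in U2OS cells co-expressing TIF2-GFP. Activity is scored as signal increase over DMSO. Single-point screening used 20 uM final (0.2% DMSO).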
# [4] = CCTE_Simmons_MITO_basal_resp_rate: CCTE's HepG2 Seahorse XF Respirometric Screening Assay at Basal Respiratory State, Simmons Lab (AID 2284001); settings: actives raise or lower the signal
# How it was run: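 HepG2 respirometry; 7-pt titration 125 nM–100 uM final; kinetic OCR at 6 min intervals for 72 min; n=3 biological, technical singles; DMSO baseline, gain or loss fit; fenpyroximate (decrease) and 2,4-DNP (increase) controls.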
# [5] = CCTE_Simmons_MITO_max_resp_rate: CCTE's HepG2 Seahorse XF Respirometric Screening Assay at Maximal Respiratory State [uncoupled], Simmons Lab (AID 2284002); settings: actives raise or lower the signal
# How it was run: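 Maximal respiration in HepG2 cells is recorded as OCR by Seahorse XF following FCCP injection. Compounds span 125 nM–100 uM final; activity is called in either direction against DMSO.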
# [6] = CCTE_Simmons_MITO_inhib_resp_rate: CCTE's HepG2 Seahorse XF Respirometric Screening Assay at Inhibited Respiratory State [full ETC block], Simmons Lab (AID 2284006); settings: actives raise or lower the signal
# How it was run: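 Compound injected onto HepG2 cells (125 nM–100 uM final, 7 points); FCCP then rotenone/antimycin A added. Oxygen consumption read every 6 min (3 min mix, 3 min measure) for 72 min. Inhibited-state OCR fitted against DMSO.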
# [7] = TOX21_TR_RXR_BLA_Antagonist_Followup_viability: Viability Assessment in the Tox21 Thyroid Hormone Receptor beta Retinoid X Receptor alpha (RXRa) Antagonism Beta-lactamase (BLA) Follow-Up Assay (AID 2283979; active = hit-call score of the fitted dose curve at least 0.9, where 1 is the maximum)
# How it was run: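 Follow-up compounds (11 concentrations, triplicate) were incubated 16 h at 37C/5% CO2 with HEK293T RXRa-bla cells seeded at 2,500/well in charcoal-stripped-serum medium. ATP content by CellTiter-Glo luminescence gave viability; curves fitted in both directions against DMSO.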
# [8] = CCTE_Harrill_HTTr_Viability_DMEM_6hr: (Pilot) CCTE's 6-hour Cell Viability Assessment for the High-Throughput Transcriptomics (HTTr) Platform, in MCF-7 cells cultured in DMEM + 10% fetal bovine serum, Harrill Lab (AID 2283973)
# How it was run: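 MCF-7 cells in DMEM + 10% FBS, eight-point dilution series, 6 h exposure. Membrane integrity by propidium iodide exclusion with high-content imaging; bidirectional fit versus DMSO.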
# [9] = CCTE_Harrill_HTTr_Viability_DMEM_12hr: (Pilot) CCTE's 12-hour Cell Viability Assessment for the High-Throughput Transcriptomics (HTTr) Platform, in MCF-7 cells cultured in DMEM + 10% fetal bovine serum, Harrill Lab (AID 2283974)
# How it was run: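 MCF-7 cells in DMEM + 10% FBS exposed 12 h to an eight-point dilution series; membrane integrity scored by propidium iodide exclusion with high-content imaging, bidirectional fitting versus DMSO.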
# [10] = CCTE_Harrill_HTTr_Viability_DMEM_24hr: (Pilot) CCTE's 24-hour Cell Viability Assessment for the High-Throughput Transcriptomics (HTTr) Platform, in MCF-7 cells cultured in DMEM + 10% fetal bovine serum, Harrill Lab (AID 2283975)
# How it was run: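 MCF-7 cells in DMEM with 10% FBS exposed for 24 hours to an eight-point dilution series. Membrane integrity by propidium iodide exclusion with high content imaging; bidirectional fit against DMSO.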
# [11] = CCTE_Harrill_HTTr_Viability_PRF_DMEM_6hr: (Pilot) CCTE's 6-hour Cell Viability Assessment for the High-Throughput Transcriptomics (HTTr) Platform, in MCF-7 cells cultured phenol red-free DMEM + 10% charcoal-stripped fetal bovine serum, Harrill Lab (AID 2283976)
# How it was run: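 MCF-7 cells in phenol red-free DMEM with 10% charcoal-stripped FBS exposed 6 hours to an eight-point dilution series. Propidium iodide exclusion imaged; curves fitted bidirectionally against DMSO.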
# [12] = CCTE_Harrill_HTTr_Viability_PRF_DMEM_12hr: (Pilot) CCTE's 12-hour Cell Viability Assessment for the High-Throughput Transcriptomics (HTTr) Platform, in MCF-7 cells cultured in phenol red-free DMEM + 10% charcoal-stripped fetal bovine serum, Harrill Lab (AID 2283977)
# How it was run: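 MCF-7 cells in phenol red-free DMEM with 10% charcoal-stripped FBS exposed 12 hours to an eight-point dilution series. Viability assessed by high-content imaging of propidium iodide exclusion; bidirectional fit versus DMSO.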
# [13] = CCTE_Harrill_HTTr_Viability_PRF_DMEM_24hr: (Pilot) CCTE's 24-hour Cell Viability Assessment for the High-Throughput Transcriptomics (HTTr) Platform, in MCF-7 cells cultured in phenol red-free DMEM + 10% charcoal-stripped fetal bovine serum, Harrill Lab (AID 2283980)
# How it was run: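 MCF-7 cells in phenol red-free DMEM with 10% charcoal-stripped FBS, eight-point dilution series, 24 h exposure. Membrane integrity by propidium iodide exclusion with high content imaging; bidirectional fit vs DMSO.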
# [14] = CCTE_Harrill_HTTr_Apoptosis_DMEM_6hr: (Pilot) CCTE's 6-hour Apoptosis Assessment for the High-Throughput Transcriptomics (HTTr) Platform, in MCF-7 cells cultured in DMEM + 10% fetal bovine serum, Harrill Lab (AID 2283981)
# How it was run: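 Caspase-3/7 activation read by high content imaging with CellEvent Caspase 3/7 Green in MCF-7 cells (DMEM + 10% FBS), 6 h after dosing; eight-point dilution series. Bidirectional fitting relative to DMSO baseline.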
# [15] = CCTE_Harrill_HTTr_Apoptosis_DMEM_12hr: (Pilot) CCTE's 12-hour Apoptosis Assessment for the High-Throughput Transcriptomics (HTTr) Platform, in MCF-7 cells cultured in DMEM + 10% fetal bovine serum, Harrill Lab (AID 2283982)
# How it was run: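 MCF-7 cells in DMEM + 10% FBS, exposed 12 h to an eight-point dilution series; caspase-3/7 activation imaged with CellEvent Green. Bidirectional fit versus DMSO.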
# [16] = CCTE_Harrill_HTTr_Apoptosis_DMEM_24hr: (Pilot) CCTE's 24-hour Apoptosis Assessment for the High-Throughput Transcriptomics (HTTr) Platform, in MCF-7 cells cultured in DMEM + 10% fetal bovine serum, Harrill Lab (AID 2283983)
# How it was run: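 MCF-7 cells in DMEM + 10% FBS, eight-point dilution series, 24 h exposure. Caspase-3/7 activation imaged by high-content imaging with CellEvent Caspase 3/7 Green. Bidirectional curve fitting against DMSO baseline.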
# [17] = CCTE_Harrill_HTTr_Apoptosis_PRF_DMEM_6hr: (Pilot) CCTE's 6-hour Apoptosis Assessment for the High-Throughput Transcriptomics (HTTr) Platform, in MCF-7 cells cultured phenol red-free DMEM + 10% charcoal-stripped fetal bovine serum, Harrill Lab (AID 2283984)
# How it was run: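 MCF-7 cells in phenol red-free DMEM + 10% charcoal-stripped FBS, eight-point dilution series, 6 h exposure. Caspase-3/7 activation imaged by high-content imaging with CellEvent Caspase 3/7 Green; bidirectional fit versus DMSO baseline.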
# [18] = CCTE_Harrill_HTTr_Apoptosis_PRF_DMEM_12hr: (Pilot) CCTE's 12-hour Apoptosis Assessment for the High-Throughput Transcriptomics (HTTr) Platform, in MCF-7 cells cultured in phenol red-free DMEM + 10% charcoal-stripped fetal bovine serum, Harrill Lab (AID 2283985)
# How it was run: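 MCF-7 cells in phenol red-free DMEM with 10% charcoal-stripped FBS, eight-point dilution series, 12 h exposure. Caspase-3/7 activation imaged by high content imaging with CellEvent Green reagent; bidirectional fit vs DMSO.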
# [19] = CCTE_Harrill_HTTr_Apoptosis_PRF_DMEM_24hr: (Pilot) CCTE's 24-hour Apoptosis Assessment for the High-Throughput Transcriptomics (HTTr) Platform, in MCF-7 cells cultured in phenol red-free DMEM + 10% charcoal-stripped fetal bovine serum, Harrill Lab (AID 2283986)
# How it was run: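 MCF-7 cells in phenol red-free DMEM with 10% charcoal-stripped FBS, exposed 24 h across an eight-point dilution series. Caspase-3/7 activation imaged with CellEvent Green by high content imaging; bidirectional fitting against DMSO.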
smiles,measurement,setting,value
N#CC(CCc1ccc(Cl)cc1)(Cn1cncn1)c1ccccc1 (stereo not drawn),outcome,[1],inactive
same,outcome,[2],inactive
same,outcome,[3],inactive
same,outcome,[4],inactive
same,outcome,[5],inactive
same,outcome,[6],inactive
COc1nc(NC(C)C)nc(NC(C)C)n1,AC50,[4],32.6 µM (active)
same,outcome,[5],inactive
same,outcome,[6],inactive
CS/C(C)=N/OC(=O)N(C)SN(C)C(=O)O/N=C(\C)SC,AC50,[1],21.7 µM (active)
same,AC50,[2],70.8 µM (active)
same,AC50,[3],84.1 µM (active)
CCCCNC(=O)OCC#CI,AC50,[4],14.3 µM (active)
same,AC50,[5],91.7 µM (active)
same,outcome,[6],inactive
CO/C=C(/C(=O)OC)c1ccccc1Oc1cc(Oc2ccccc2C#N)ncn1,outcome,[7],inactive
same,outcome,[1],inactive
same,AC50,[4],9.66 µM (active) and 9.17 µM (active)
same,AC50,[5],6.48 µM (active) and 5.12 µM (active)
same,AC50,[6],17.9 µM (active) and 8.88 µM (active)
CC1COC(Cn2cncn2)(c2ccc(Oc3ccc(Cl)cc3)cc2Cl)O1 (stereo not drawn),AC50,[4],6.1 µM (active)
same,AC50,[5],6.64 µM (active)
same,AC50,[6],6.05 µM (active)
CCc1nn(C)c(C(=O)NCc2ccc(C(C)(C)C)cc2)c1Cl,AC50,[7],7.74 µM (active)
same,AC50,[4],0.928 µM (active)
same,AC50,[5],0.496 µM (active)
same,outcome,[6],inactive
CCNc1nc(Cl)nc(NC(C)C)n1,outcome,[8],inactive
same,outcome,[9],inactive
same,outcome,[10],inactive
same,outcome,[11],inactive
same,outcome,[12],inactive
same,outcome,[13],inactive
same,outcome,[14],inactive
same,outcome,[15],inactive
same,outcome,[16],inactive
same,outcome,[17],inactive
same,outcome,[18],inactive
same,outcome,[19],inactive
CCCCNC(=O)n1c(NC(=O)OC)nc2ccccc21,outcome,[7],inactive
same,outcome,[1],inactive
same,outcome,[2],inactive
same,outcome,[3],inactive
